# Of roughly 8,800 targets only a part is listed; those with a hit were picked by preference. About 0.5% of all pairs of compound and target were hits.
# Compound: CC1=C2C(=CC=C1)N=C(N(C2=O)C3=CC=CC=C3C)CN4C=NC5=C(N=CN=C54)N
# Experiment: log2 fold change, soluble protein after heating vs DMSO (PISA); higher = thermal stabilisation; K562 lysate, 10 uM; active = over 0.2 and 3.5 SD of the protein, either way, in both replicates (recomputed)
# In short: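 Quantification was by TMTpro 16plex LC-MS/MS with equalised channel sums, applied to the supernatant after 21,000xg for 90 min. Samples were crude K562 extract at 1 mg/mL protein in PBS pH 7.4 with 1 mM MgCl2, treated with 10 μM compound for 30 min, heated for 3 min across 48°C-58°C, pooled and brought to 0.5% NP-40 at 4°C. Values are log-two fold changes in thermal stability relative to solvent controls, from duplicates.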
# Chain of UniProt Q9Y2V2 (Q9Y2V2 whole entry, looked up): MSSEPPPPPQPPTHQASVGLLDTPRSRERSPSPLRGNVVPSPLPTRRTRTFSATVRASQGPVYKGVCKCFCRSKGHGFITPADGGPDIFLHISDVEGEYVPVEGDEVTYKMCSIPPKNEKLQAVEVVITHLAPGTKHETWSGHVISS
# Chain of UniProt Q14012 (Q14012 whole entry, looked up): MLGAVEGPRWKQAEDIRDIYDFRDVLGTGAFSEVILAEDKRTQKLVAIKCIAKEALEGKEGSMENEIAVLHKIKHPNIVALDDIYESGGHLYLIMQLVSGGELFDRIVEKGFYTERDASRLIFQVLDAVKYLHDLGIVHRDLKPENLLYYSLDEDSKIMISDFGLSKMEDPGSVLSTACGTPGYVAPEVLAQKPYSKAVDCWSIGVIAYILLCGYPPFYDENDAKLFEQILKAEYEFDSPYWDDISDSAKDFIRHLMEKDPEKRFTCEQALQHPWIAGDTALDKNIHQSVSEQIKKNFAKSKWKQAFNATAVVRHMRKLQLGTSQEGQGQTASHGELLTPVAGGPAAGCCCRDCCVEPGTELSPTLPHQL
# Chain of UniProt Q9Y4P1 (Q9Y4P1 whole entry, looked up): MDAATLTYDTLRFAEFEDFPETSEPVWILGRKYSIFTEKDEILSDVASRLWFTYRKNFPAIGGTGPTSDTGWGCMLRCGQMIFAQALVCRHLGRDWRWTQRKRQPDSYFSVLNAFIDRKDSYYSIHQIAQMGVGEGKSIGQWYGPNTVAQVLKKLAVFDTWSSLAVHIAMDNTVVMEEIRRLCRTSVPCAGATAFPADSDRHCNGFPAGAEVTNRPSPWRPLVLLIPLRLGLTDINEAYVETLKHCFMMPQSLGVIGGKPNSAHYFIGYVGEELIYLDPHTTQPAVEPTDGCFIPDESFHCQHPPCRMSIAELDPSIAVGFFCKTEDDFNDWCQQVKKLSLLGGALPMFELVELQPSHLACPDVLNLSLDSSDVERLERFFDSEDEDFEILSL
# Chain of UniProt Q9NXV6 (Q9NXV6 whole entry, looked up): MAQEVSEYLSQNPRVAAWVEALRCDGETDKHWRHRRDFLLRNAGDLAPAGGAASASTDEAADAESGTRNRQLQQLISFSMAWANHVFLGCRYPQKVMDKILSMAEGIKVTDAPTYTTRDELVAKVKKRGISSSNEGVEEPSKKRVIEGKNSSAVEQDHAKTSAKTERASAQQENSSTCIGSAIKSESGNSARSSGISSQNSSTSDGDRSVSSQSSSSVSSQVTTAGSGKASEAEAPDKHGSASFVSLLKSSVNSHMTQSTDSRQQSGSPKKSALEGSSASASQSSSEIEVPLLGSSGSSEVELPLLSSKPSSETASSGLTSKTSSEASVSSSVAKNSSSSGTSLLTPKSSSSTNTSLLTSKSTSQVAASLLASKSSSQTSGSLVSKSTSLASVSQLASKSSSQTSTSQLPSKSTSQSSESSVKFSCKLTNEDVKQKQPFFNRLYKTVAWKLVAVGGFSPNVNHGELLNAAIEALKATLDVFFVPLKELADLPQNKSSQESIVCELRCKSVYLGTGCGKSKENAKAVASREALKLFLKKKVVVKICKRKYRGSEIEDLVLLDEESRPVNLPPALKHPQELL
# Chain of UniProt Q8N960 (Q8N960 whole entry, looked up): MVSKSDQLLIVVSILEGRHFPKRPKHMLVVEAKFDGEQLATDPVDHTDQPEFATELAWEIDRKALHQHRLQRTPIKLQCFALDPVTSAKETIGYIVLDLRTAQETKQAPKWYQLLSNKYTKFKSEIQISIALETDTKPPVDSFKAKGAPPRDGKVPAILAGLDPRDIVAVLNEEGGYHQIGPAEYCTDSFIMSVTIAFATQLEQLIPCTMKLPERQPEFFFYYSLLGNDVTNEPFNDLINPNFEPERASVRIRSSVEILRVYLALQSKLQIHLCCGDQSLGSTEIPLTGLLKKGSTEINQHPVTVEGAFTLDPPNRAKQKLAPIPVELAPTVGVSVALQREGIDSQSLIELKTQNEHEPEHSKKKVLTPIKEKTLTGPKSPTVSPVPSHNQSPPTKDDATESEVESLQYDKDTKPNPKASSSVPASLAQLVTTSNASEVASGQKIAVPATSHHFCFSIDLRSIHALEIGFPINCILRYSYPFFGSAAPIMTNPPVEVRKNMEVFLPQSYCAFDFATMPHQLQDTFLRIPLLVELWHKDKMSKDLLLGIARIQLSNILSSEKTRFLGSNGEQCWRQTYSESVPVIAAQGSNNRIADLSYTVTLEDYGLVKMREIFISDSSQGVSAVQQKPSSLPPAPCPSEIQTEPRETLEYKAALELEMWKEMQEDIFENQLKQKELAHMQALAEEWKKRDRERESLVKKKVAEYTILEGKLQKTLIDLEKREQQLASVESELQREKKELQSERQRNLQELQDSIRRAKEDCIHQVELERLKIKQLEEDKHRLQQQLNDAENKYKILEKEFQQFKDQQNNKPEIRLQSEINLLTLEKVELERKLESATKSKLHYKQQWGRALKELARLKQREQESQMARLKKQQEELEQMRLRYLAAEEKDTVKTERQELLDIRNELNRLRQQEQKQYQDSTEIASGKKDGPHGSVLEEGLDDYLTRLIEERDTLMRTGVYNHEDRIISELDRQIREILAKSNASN
# Chain of UniProt Q8N163 (Q8N163 whole entry, looked up): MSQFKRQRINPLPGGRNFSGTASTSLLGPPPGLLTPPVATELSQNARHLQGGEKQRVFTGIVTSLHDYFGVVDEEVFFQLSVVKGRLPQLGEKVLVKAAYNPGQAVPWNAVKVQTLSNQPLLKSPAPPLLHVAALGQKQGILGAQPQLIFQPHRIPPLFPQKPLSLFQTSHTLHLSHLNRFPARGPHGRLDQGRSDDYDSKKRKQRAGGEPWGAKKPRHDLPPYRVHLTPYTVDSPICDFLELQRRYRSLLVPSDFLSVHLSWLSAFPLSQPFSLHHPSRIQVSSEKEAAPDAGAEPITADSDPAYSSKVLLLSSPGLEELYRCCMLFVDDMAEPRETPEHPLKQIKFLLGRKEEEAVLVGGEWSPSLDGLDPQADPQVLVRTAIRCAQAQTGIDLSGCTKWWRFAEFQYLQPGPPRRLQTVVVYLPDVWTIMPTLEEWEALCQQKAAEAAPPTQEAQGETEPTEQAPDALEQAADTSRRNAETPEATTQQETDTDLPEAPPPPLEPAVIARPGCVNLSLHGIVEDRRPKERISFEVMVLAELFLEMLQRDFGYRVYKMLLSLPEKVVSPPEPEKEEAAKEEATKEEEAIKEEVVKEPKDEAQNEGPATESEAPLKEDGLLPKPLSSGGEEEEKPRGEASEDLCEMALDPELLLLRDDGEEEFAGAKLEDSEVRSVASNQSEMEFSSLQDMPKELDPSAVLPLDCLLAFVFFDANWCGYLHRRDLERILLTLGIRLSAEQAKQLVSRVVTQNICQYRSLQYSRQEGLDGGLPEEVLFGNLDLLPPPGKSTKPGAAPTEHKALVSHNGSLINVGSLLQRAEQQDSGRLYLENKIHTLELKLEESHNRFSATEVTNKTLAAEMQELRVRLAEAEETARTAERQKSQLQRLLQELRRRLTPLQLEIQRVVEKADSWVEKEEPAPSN
# Chain of UniProt P24863 (P24863 whole entry, looked up): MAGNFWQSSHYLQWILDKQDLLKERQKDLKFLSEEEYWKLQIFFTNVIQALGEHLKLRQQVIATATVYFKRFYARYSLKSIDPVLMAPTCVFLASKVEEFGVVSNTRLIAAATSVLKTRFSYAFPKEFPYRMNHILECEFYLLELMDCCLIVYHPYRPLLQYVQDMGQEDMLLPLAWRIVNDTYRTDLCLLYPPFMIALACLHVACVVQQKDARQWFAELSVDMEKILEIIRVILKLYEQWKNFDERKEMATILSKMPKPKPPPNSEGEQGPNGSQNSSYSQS
# Chain of UniProt Q8N7R7 (Q8N7R7 whole entry, looked up): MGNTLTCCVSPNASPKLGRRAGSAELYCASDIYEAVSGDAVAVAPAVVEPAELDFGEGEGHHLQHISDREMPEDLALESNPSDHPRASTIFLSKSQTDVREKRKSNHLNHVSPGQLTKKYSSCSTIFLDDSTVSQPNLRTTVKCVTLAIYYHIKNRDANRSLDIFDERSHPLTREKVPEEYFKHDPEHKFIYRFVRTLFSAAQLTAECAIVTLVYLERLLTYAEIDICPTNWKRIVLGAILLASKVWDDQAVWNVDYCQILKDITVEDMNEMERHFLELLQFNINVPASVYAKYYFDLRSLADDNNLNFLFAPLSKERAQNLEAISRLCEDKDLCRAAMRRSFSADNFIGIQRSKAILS
# Chain of UniProt O15155 (O15155 whole entry, looked up): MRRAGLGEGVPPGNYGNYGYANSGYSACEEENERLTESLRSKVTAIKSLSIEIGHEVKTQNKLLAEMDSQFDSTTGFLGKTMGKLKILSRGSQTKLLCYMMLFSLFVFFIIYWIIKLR
# Chain of UniProt Q8N4Q1 (Q8N4Q1 whole entry, looked up): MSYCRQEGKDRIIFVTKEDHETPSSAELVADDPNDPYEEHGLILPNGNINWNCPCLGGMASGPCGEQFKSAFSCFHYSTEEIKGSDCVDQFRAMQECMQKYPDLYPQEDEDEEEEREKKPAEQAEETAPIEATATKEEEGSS
# Chain of UniProt O60508 (O60508 whole entry, looked up): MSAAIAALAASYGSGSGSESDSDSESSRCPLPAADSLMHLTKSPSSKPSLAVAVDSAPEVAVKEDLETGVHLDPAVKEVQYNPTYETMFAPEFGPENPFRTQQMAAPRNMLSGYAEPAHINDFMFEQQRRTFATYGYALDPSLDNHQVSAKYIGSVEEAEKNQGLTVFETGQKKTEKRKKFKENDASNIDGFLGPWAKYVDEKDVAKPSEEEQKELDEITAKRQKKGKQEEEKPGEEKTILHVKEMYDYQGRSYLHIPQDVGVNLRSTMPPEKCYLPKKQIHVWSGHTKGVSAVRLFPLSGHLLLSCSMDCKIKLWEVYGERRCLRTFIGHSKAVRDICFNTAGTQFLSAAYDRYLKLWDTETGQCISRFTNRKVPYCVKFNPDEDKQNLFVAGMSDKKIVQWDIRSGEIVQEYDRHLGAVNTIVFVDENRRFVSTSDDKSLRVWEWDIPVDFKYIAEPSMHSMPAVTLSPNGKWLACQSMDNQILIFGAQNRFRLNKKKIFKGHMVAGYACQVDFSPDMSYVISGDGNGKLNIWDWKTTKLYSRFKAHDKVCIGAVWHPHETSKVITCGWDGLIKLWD
row,Target,log2 fold change
1,CAMK1 (UniProt Q14012),-0.007 (inactive)
2,CCNC (UniProt P24863),-0.035 (inactive)
3,BMS1 (UniProt Q14692),0.027 (inactive)
4,BET1 (UniProt O15155),0.032 (inactive)
5,CHCHD4 isoform 2 (UniProt Q8N4Q1),-0.101 (inactive)
6,AURKA (UniProt O14965),-0.042 (inactive)
7,CDK1 (UniProt P06493),0.042 (inactive)
8,CCNYL1 (UniProt Q8N7R7),-0.009 (inactive)
9,BRD4 (UniProt O60885),0.003 (inactive)
10,ATG4B (UniProt Q9Y4P1),0.017 (inactive)
11,CCAR2 (UniProt Q8N163),-0.007 (inactive)
12,CEP120 (UniProt Q8N960),0.145 (inactive)
13,CDKN2AIP (UniProt Q9NXV6),0.027 (inactive)
14,CDC40 (UniProt O60508),-0.099 (inactive)
15,AURKAIP1 (UniProt Q9NWT8),-0.014 (inactive)
16,CARHSP1 (UniProt Q9Y2V2),0.019 (inactive)

# From the supplement of paper PMC10849652
